HPGD block = blocks human HPGD enzyme activity. actives 4.3% (n = 150,000). P15428. Potency, µM, most hits filed as inhibitors. purified HPGD, NADH fluorescence kinetic, PGE2 substrate; active = well fitted inhibition curve with a large enough effect, not every such curve was filed as active; inconclusive = small, poorly fitted or top-dose-only effect, or another doubt; inactive = no such curve, though single readings can be large or run the other way
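20 nM HPGD preincubated 15 min at room temperature with compound in 50 mM Tris-HCl pH 8, 0.01% Tween 20. Started with 1 mM NAD+ and 30 uM prostaglandin E2; NADH fluorescence (360/450 nm) read 5 times over 30-s intervals, last minus first.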
Tau ThT inhib = blocks human tau fibril formation measured by thioflavin T. recombinant tau K18 P301L, heparin-induced fibrillization, ThT fluorescence. Potency, µM (top dose mostly 57.4 µM), usual class: inhibitors. actives 2.1% (n = 270,000). P10636; note: nearly all actives have a fitted effect of over 55% in size
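K18 P301L tau (15 uM + 0.24 uM Alexa 594-tagged), heparin 20 uM, NaOAc pH 7, 6 h 37 C; ThT 30 uM, 1 h RT, ex 450/em 510 nm.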
ALDH1A1 inh = inhibitors of human aldehyde dehydrogenase 1A1; P00352; Purified ALDH1A1, NADH fluorescence, propionaldehyde substrate; Potency, µM (series often up to 75.3 µM), usual class: inhibitors; actives 7.3% (n = 220,000); AID 1030; active = well fitted inhibition curve with a large enough effect, not every such curve was filed as active; inconclusive = small, poorly fitted or top-dose-only effect, or another doubt; inactive = no such curve, though single readings can be large or run the other way
Target sequence (P00352 whole entry, looked up): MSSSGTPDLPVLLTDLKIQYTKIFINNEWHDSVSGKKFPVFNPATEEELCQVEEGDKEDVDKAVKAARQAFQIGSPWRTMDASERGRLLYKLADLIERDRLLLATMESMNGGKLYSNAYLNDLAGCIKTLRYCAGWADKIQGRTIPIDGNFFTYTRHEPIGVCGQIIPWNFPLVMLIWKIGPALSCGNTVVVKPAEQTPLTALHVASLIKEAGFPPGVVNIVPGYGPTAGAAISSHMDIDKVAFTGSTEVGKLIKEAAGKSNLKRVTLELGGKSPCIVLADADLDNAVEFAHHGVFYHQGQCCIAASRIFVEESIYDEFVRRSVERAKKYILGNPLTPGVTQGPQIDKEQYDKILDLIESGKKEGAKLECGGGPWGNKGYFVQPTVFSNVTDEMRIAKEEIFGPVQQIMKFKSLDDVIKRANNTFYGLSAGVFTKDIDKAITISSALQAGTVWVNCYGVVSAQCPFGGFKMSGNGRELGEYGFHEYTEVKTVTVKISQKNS
Tau fibril FP = blocks human tau fibril formation measured by polarization; P10636; Potency, µM (doses to about 57.7 µM), actives largely listed as inhibitors; K18 P301L tau heparin fibrillization, Alexa594 FP, 6 h; actives 0.39% (n = 280,000); AID 1468; note: nearly all actives have a fitted effect of over 55% in size
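FP of Alexa 594-tau after heparin (20 uM) induction. Substrate: human K18 P301L, 15 uM unlabeled, 0.24 uM labeled. Buffer 100 mM sodium acetate pH 7. 6 hr, 37 C.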
NPSR antag = blocks cAMP signaling of the human neuropeptide S receptor | actives 1% (n = 220,000) | AID 1461 | Potency, µM (top dose mostly 38.3 µM), most hits filed as inhibitors | Q6W5P4 | CHO-NPSR cells, cAMP TR-FRET, antagonist mode; note: nearly all actives have a fitted effect of over 50% in size
Tau fluor cs = counter-screen for tau fibril formation inhibitors | tau K18 P301L (four-repeat tau fragment) Alexa594 fluorescence, heparin fibrillization | Potency, µM (top dose mostly 57.7 µM) | actives 0.93% (n = 280,000) | AID 1463; note: nearly all actives have a fitted effect of over 55% in size
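Human K18 P301L tau (15 uM unlabeled plus 0.24 uM Alexa 594-labeled, final) in 100 mM sodium acetate pH 7 was mixed with compound and 20 uM heparin and incubated 6 hr at 37 C.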
Numbers stand for hits; - = inactive; ? = inconclusive; . = no result given; ! = not confirmed by another sample; [ ] = another dose, or the depositor's remark. Only some compounds are listed: those with a hit (about 9.5% of all), similar ones and a draw of the others. Unless noted, calls come from the whole dose curve; as a rule, active = well fitted curve in the direction sought with a large enough effect; inconclusive = small, poorly fitted or top-dose-only effect, or another doubt; inactive = no such curve, though single readings can be large; an effect the other way counts as inactive or inconclusive.

SMILES | HPGD block | Tau ThT inhib | ALDH1A1 inh | Tau fibril FP | NPSR antag | Tau fluor cs
C=CCN1CCC23c4c5ccc(O)c4OC2/C(=N/N=C2\CCC4(O)C6Cc7ccc(O)c8c7C4(CCN6CC=C)C2O8)CCC3(O)C1C5 (centres undefined) | . | ? | - | ? | . | ?
CN1CCN(c2ccc([N+](=O)[O-])c(N3CCCCC3)c2)CC1 | . | - | ? | - | - | -
COc1ccc(-c2coc3cc(OC(=O)N4CCOCC4)ccc3c2=O)cc1 | . | ? | . | - | - | -
Cn1ccnc1P(=S)(c1nccn1C)N1CCOCC1 | 25µM | - | 28µM | - | - | -
CC(C)(C)NC[C@H](O)c1cc(Cl)c(N)c(Cl)c1 | - | . | - | . | . | .
CCCCCCCC(=O)Cl | - | . | ? | . | . | .
O=[N+]([O-])c1ccc(N2CCNCC2)cc1N1CCCCCC1 | . | ? | 4.5µM | - | - | -
CN1C(=O)C(=Cc2ccccc2OCc2ccccc2Cl)C(=O)N(C)C1=O | 16µM | ? | 2.8µM | - | - | -
COC(=O)C1C(O)C(C)C(O)C(C)/C=C\C=C(/C)C(=O)Nc2c(C)c(OC(C)=O)c3c(c2O)C(=O)C(C)=C2OCOC(=C23)/C(C)=C/C(C)(O)C(O)C(C)C1O (centres undefined) | . | 32µM | - | ? | - | ?
Nc1ccc([N+](=O)[O-])cc1[N+](=O)[O-] | - | . | - | . | . | .
Cc1cc(/C=C2/C(=O)NC(=O)N(Cc3ccco3)C2=O)c(C)n1-c1ccccc1 | ? | ? | 8.9µM | - | - | ?
O=C1NC(=O)C(=Cc2cc([N+](=O)[O-])ccc2N2CCCCC2)C(=O)N1 | . | - | - | - | - | -
O=C1NC(=O)C(=Cc2ccccc2OCCOc2ccc([N+](=O)[O-])cc2)C(=O)N1 | . | ? | 14µM | ? | - | -
Cc1cc(C)cc(N2C(=O)/C(=C\c3ccc(N4CCN(C)CC4)o3)C(=O)NC2=S)c1 | . | ? | . | - | - | -
O=C1NS(=O)c2cc([N+](=O)[O-])cc([N+](=O)[O-])c21 (centres undefined) | . | ? | 22µM | ? | - | -
CCCN1CCc2cc(O)cc3c2C1Cc1ccc(O)c(O)c1-3 (centres undefined) | ? | 16µM | ? | 35µM | ? | 16µM[quencher]
CCOc1cc(/C=C2\C(=O)NC(=O)N(C)C2=O)cc([N+](=O)[O-])c1O | . | . | . | - | - | -
CC1=NCCc2c1[nH]c1cc(O)ccc21 | ? | ? | ? | - | . | 17.8µM![quencher]
CCOc1ccc(-c2nc(CSCC(=O)NCCc3ccc(OCC)c(OCC)c3)c(C)o2)cc1 | . | ? | . | - | . | -
CCOc1cccc(OCC)c2c(C)[n+](CC3CCCO3)c(C)c1-2 (centres undefined) | - | 20µM | ? | ? | - | ?
COc1ccccc1[N+](=O)[O-] | - | . | 25µM | . | . | .
C[C@@H](N)Cn1ccc2cc(F)c(Cl)cc21 | - | - | - | - | . | -
CO[C@@H]([CH2][Hg])CN1C(=O)c2ccccc2S1(=O)=O.Cn1c(=O)c2nc[nH]c2n(C)c1=O | 1.4µM | . | 3.2µM | . | . | .
Cc1cccc(C)c1O | - | . | ? | . | . | .
O=c1ccc2cc(OC3OC(CO)C(O)C(O)C3O)c(O)cc2o1 (centres undefined) | ? | - | ? | - | . | -
C[C@@]12CC[C@H]3[C@@H](CC[C@@H]4C[C@H]5S[C@H]5C[C@]43C)[C@H]1CC[C@H]2O | - | . | - | . | . | .
CCN(CC)c1nc2ccccc2nc1C(=O)Nc1cccc(C(C)=O)c1 | . | ? | . | - | . | -
CCOc1ccc2nc(N=Nc3c(O)[nH]c(=S)[nH]c3=O)sc2c1 | . | 2.2µM | - | - | - | ?
CC(C)c1ccc(N2C(=O)NC(=O)/C(=C\C=C\c3ccco3)C2=O)cc1 | . | ? | - | ? | 4µM | -
COc1ccc(C(=O)C2CCCN(Cc3ccccn3)C2)c(OC)c1 (centres undefined) | . | - | - | - | - | -

Source: PubChem BioAssay
